Measured values published in PMC7862700, “An all-to-all approach to the identification of sequence-specific readers for epigenetic DNA modifications on cytosine”.

Experiments:
Test in all cases: DAPPL (digital affinity profiling via proximity ligation, sequencing); 10 mM Tris-HCl pH 7.5, 50 mM NaCl, 1 mM DTT, 4% glycerol, room temperature, 30 min; GST-TFs on glutathione beads, 16-mer random dsDNA library, 0.1% formaldehyde crosslink after washing; high values mean tight binding
[1] = molecular target: T1, FLI1 (Homo sapiens, UniProt Q01543 1-452); settings: protein: recombinant; tags: N-terminal GST; dsDNA, one strand shown
T1 sequence: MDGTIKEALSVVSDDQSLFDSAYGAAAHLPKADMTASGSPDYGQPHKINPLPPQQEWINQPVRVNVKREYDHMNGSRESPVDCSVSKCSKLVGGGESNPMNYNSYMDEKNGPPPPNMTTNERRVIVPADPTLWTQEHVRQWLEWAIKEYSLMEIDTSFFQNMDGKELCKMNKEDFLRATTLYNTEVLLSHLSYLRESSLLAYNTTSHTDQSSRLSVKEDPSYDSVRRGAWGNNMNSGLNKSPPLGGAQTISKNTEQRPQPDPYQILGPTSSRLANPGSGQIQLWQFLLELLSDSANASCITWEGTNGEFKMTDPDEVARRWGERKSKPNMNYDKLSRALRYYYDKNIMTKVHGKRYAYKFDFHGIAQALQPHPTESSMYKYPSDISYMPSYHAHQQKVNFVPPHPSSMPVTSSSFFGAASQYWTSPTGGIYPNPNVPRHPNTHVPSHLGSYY
Summary of the method: (§1)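 GST fusions of human transcription factors were expressed in yeast and captured with glutathione beads. Once given DNA barcodes and pooled alongside a tag-only sample, they were incubated for 30 min at room temperature with 200 nmole of a random double-stranded 16-mer DNA library in Tris/NaCl/DTT/glycerol buffer, then washed, crosslinked (0.1% formaldehyde), proximity-ligated, PCR-amplified and sequenced on an Illumina NextSeq500. The binding signal of each hexamer is its read frequency for a factor divided by its frequency for the tag-only sample.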

[2] = molecular target: T2, ELK1 (Homo sapiens, UniProt P19419 1-428); settings: protein: recombinant; tags: N-terminal GST; dsDNA, one strand shown
T2 sequence: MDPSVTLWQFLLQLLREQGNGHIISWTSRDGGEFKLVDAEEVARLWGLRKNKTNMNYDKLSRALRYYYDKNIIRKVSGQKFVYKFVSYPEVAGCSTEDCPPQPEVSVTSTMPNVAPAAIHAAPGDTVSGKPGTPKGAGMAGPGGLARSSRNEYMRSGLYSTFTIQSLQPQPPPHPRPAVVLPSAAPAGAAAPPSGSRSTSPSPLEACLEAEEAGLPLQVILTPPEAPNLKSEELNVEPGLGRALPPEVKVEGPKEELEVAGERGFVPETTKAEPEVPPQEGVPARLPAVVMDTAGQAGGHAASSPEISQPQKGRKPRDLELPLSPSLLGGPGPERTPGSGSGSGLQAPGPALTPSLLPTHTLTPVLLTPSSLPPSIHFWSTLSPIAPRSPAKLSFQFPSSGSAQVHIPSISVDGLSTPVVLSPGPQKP
Summary of the method: as §1

[3] = molecular target: T3, GABPA (Homo sapiens, UniProt Q06546 1-454); settings: protein: recombinant; tags: N-terminal GST; dsDNA, one strand shown
T3 sequence: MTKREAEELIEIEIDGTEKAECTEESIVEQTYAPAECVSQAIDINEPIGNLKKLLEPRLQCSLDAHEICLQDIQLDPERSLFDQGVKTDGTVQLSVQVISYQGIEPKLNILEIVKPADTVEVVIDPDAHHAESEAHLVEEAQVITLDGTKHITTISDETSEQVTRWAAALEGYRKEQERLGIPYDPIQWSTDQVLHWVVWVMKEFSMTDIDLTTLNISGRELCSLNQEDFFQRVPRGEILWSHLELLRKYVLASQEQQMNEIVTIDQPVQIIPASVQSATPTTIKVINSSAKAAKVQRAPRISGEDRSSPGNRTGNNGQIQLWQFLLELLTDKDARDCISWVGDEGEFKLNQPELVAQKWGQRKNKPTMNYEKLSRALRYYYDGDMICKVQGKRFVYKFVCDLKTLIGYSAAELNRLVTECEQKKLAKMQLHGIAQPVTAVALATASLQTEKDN
Summary of the method: as §1

[4] = molecular target: T4, ERG (Homo sapiens, UniProt P11308 1-479); settings: protein: recombinant; tags: N-terminal GST; dsDNA, one strand shown
T4 sequence: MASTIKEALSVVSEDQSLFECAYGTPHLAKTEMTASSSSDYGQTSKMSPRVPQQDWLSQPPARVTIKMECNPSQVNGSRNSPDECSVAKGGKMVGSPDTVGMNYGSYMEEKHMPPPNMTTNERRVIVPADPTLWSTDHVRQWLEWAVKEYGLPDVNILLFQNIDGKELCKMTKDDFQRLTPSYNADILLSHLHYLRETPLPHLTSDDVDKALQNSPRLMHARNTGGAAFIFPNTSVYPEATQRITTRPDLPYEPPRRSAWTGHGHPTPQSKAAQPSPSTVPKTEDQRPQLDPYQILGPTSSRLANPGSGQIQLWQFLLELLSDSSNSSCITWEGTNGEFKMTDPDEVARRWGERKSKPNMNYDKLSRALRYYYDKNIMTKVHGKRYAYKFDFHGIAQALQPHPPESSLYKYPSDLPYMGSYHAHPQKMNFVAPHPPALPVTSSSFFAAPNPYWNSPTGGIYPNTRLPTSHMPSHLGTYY
Summary of the method: as §1

[5] = molecular target: ELF1 (Homo sapiens, UniProt P32519 1-619); settings: protein: recombinant; tags: N-terminal GST; dsDNA, one strand shown
ELF1, sequence (P32519 whole entry): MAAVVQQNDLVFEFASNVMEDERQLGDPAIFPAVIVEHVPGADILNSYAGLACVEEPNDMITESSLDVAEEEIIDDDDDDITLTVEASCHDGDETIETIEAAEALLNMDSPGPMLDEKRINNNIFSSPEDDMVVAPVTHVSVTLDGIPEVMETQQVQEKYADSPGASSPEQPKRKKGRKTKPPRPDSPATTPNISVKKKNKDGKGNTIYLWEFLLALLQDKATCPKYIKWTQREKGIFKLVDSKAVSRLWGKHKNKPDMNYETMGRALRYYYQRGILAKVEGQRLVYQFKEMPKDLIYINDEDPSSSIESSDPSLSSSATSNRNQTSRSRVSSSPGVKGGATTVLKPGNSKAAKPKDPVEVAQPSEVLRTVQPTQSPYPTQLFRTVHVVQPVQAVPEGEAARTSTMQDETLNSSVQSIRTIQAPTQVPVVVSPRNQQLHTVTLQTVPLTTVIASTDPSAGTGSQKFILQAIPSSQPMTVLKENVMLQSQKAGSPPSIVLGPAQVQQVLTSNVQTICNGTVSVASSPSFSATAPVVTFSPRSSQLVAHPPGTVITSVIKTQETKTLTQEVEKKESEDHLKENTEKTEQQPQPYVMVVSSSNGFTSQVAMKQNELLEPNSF
Summary of the method: as §1

[6] = molecular target: T5, EHF (Homo sapiens, UniProt Q9NZC4 1-300); settings: protein: recombinant; tags: N-terminal GST; dsDNA, one strand shown
T5 sequence: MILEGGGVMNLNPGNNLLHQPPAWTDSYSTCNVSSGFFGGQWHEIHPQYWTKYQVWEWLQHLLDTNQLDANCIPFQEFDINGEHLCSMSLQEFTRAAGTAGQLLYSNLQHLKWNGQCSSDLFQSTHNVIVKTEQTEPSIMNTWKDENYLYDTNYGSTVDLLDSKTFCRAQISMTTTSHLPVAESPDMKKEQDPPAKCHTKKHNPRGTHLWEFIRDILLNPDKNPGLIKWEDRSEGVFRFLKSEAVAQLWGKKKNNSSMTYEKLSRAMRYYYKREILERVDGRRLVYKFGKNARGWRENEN
Summary of the method: as §1

[7] = molecular target: SPI1 (Homo sapiens, UniProt P17947 1-270); settings: protein: recombinant; tags: N-terminal GST; dsDNA, one strand shown
Summary of the method: as §1

[8] = molecular target: SPIB (Homo sapiens, UniProt Q01892 1-262); settings: protein: recombinant; tags: N-terminal GST; dsDNA, one strand shown
SPIB, sequence (Q01892 whole entry): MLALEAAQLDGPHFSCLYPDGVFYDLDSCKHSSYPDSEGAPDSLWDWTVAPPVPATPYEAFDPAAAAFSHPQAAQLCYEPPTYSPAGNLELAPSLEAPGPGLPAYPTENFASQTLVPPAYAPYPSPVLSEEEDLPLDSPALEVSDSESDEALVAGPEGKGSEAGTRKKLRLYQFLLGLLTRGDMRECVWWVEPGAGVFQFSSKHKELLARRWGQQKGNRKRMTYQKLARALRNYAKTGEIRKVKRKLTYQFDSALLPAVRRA
Summary of the method: as §1

[9] = molecular target: T6, ELK3 (Homo sapiens, UniProt P41970 1-407); settings: protein: recombinant; tags: N-terminal GST; dsDNA, one strand shown
T6 sequence: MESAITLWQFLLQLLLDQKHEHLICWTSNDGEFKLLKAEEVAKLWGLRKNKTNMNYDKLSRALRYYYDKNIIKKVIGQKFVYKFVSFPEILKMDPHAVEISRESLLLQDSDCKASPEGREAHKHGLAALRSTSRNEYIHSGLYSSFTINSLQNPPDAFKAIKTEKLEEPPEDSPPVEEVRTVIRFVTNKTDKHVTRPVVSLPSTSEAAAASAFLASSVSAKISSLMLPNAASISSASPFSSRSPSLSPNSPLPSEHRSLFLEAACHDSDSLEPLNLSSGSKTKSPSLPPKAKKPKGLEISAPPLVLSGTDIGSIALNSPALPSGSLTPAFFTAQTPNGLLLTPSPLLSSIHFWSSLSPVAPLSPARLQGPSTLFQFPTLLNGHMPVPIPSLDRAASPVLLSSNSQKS
Summary of the method: as §1

[10] = molecular target: T7, FEV (Homo sapiens, UniProt Q99581 1-238); settings: protein: recombinant; tags: N-terminal GST; dsDNA, one strand shown
T7 sequence: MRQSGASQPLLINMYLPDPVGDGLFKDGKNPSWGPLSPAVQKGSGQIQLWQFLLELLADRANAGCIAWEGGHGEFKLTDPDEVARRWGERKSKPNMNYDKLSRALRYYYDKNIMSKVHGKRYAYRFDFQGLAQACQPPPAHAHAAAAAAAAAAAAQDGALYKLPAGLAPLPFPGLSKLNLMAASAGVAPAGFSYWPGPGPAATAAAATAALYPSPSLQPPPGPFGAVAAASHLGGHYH
Summary of the method: as §1

[11] = molecular target: ETV5 (Homo sapiens, UniProt P41161 1-510); settings: protein: recombinant; tags: N-terminal GST; dsDNA, one strand shown
ETV5, sequence (P41161 whole entry): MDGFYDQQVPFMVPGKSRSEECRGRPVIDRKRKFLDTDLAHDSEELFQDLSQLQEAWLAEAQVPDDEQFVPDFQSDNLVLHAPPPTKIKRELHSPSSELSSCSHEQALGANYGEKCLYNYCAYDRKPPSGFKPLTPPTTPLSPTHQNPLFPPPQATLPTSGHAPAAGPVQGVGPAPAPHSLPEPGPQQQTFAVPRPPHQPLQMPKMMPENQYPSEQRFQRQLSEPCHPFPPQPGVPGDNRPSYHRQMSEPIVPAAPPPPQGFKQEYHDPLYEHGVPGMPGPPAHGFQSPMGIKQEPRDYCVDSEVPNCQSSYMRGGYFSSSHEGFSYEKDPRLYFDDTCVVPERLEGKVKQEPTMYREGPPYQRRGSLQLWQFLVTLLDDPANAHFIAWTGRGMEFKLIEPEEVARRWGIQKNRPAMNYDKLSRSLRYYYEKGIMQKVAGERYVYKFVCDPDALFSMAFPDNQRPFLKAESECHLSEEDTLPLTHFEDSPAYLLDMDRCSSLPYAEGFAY
Summary of the method: as §1

[12] = molecular target: HSF1 (Homo sapiens, UniProt Q00613 1-529); settings: protein: recombinant; tags: N-terminal GST; chain copies: 3; dsDNA, one strand shown
HSF1, sequence (Q00613 whole entry): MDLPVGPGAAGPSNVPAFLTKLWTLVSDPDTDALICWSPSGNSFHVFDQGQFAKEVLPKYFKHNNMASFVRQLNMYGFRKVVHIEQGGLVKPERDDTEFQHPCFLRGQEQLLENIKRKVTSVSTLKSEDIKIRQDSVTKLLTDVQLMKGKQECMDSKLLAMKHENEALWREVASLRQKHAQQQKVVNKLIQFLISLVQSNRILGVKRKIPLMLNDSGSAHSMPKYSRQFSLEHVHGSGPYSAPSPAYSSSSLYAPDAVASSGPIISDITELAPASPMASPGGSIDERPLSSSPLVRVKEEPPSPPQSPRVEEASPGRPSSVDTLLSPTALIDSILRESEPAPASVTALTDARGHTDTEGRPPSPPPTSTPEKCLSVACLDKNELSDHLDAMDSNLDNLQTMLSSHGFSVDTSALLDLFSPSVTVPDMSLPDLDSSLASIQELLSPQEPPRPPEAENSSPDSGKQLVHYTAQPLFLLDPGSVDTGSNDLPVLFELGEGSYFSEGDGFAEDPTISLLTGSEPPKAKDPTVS
Summary of the method: as §1

[13] = molecular target: T8, SPIC (Homo sapiens, UniProt Q8N5J4 1-248); settings: protein: recombinant; tags: N-terminal GST; dsDNA, one strand shown
T8 sequence: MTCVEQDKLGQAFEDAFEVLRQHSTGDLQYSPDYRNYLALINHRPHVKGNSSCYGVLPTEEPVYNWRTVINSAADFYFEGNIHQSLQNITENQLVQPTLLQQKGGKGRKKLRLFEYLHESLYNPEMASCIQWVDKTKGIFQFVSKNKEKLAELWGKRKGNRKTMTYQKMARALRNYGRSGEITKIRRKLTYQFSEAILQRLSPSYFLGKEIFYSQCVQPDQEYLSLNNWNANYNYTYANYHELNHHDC
Summary of the method: as §1

[14] = molecular target: ELF4 (Homo sapiens, UniProt Q99607 1-663); settings: protein: recombinant; tags: N-terminal GST; dsDNA, one strand shown
ELF4, sequence (Q99607 whole entry): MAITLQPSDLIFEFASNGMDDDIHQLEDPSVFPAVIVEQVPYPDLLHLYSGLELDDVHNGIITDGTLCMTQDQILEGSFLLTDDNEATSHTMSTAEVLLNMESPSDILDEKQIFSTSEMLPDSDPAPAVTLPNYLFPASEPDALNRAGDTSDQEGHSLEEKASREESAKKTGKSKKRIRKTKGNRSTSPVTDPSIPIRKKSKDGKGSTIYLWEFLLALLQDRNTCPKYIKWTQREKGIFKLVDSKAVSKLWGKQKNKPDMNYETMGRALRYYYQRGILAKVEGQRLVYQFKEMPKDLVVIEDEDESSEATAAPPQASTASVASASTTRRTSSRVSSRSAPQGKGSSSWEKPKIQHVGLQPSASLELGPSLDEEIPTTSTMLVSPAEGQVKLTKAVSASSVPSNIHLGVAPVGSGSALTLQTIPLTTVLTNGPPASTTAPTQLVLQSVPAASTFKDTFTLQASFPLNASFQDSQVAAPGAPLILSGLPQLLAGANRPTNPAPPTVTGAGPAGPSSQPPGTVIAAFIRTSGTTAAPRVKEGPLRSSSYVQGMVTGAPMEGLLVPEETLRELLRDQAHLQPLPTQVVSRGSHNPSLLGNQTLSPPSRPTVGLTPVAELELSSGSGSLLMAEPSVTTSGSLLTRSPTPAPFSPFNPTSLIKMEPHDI
Summary of the method: as §1

[15] = molecular target: T9, ELK4 (Homo sapiens, UniProt P28324-2 1-405); settings: protein: recombinant; tags: N-terminal GST; dsDNA, one strand shown
T9 sequence: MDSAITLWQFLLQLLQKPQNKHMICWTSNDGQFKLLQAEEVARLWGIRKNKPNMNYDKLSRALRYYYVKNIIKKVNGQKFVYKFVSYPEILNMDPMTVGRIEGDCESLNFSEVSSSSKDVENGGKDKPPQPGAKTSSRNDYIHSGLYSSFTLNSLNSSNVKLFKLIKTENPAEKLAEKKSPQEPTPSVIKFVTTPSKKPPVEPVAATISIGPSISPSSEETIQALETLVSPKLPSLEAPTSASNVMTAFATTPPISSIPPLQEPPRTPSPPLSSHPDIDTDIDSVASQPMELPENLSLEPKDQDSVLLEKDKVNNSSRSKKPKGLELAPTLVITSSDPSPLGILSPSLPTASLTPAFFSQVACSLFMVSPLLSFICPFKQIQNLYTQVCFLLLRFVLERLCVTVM
Summary of the method: as §1

[16] = molecular target: T10, ETV2 (Homo sapiens, UniProt O00321 1-342); settings: protein: recombinant; tags: N-terminal GST; dsDNA, one strand shown
T10 sequence: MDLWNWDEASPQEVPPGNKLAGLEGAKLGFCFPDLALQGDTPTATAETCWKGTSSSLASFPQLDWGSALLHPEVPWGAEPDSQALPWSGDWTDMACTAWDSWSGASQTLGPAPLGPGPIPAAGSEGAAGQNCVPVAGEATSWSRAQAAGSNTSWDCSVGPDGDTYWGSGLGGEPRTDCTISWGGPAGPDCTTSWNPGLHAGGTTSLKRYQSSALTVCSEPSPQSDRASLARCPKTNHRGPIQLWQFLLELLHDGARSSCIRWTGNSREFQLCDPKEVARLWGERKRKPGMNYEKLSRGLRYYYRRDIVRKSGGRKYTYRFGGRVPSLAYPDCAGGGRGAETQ
Summary of the method: as §1

[17] = molecular target: T11, ELF3 (Homo sapiens, UniProt P78545 1-371); settings: protein: recombinant; tags: N-terminal GST; dsDNA, one strand shown
T11 sequence: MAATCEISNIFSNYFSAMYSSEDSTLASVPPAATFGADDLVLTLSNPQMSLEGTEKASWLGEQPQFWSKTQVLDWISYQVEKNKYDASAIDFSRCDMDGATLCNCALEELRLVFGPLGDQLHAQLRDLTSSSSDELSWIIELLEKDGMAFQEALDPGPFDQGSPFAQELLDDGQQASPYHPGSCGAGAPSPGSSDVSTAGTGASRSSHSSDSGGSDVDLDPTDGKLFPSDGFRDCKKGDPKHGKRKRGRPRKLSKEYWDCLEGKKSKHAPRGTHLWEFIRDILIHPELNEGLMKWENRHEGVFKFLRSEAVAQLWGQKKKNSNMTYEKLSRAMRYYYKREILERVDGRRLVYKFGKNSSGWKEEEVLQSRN
Summary of the method: as §1

[18] = molecular target: ETV1 (Homo sapiens, UniProt P50549 1-477); settings: protein: recombinant; tags: N-terminal GST; dsDNA, one strand shown
ETV1, sequence (P50549 whole entry): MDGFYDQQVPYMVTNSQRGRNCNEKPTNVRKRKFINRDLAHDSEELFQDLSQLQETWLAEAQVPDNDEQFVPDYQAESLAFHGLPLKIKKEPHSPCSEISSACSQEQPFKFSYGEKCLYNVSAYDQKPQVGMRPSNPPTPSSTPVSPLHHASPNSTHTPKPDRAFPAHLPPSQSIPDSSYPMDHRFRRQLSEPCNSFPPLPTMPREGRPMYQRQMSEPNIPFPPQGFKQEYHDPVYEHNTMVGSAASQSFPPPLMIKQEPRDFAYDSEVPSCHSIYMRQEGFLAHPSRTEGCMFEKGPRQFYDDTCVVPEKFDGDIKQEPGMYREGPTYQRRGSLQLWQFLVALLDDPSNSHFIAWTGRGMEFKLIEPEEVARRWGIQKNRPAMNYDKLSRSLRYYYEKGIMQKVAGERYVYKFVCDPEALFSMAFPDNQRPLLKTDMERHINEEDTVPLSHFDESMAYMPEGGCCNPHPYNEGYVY
Summary of the method: as §1

For GGTTTC, the binding signal [1] was 1.53 fold enrichment (6-mer frequency, TF over GST control), the binding signal [2] was 1.39 fold enrichment (6-mer frequency, TF over GST control) and the binding signal [3] was 1.54 fold enrichment (6-mer frequency, TF over GST control). The binding signal [4] was 1.6 fold enrichment (6-mer frequency, TF over GST control), the binding signal [5] was 1.54 fold enrichment (6-mer frequency, TF over GST control) and the binding signal [6] was 1.51 fold enrichment (6-mer frequency, TF over GST control). The binding signal [7] was 1.6 fold enrichment (6-mer frequency, TF over GST control), the binding signal [8] was 1.52 fold enrichment (6-mer frequency, TF over GST control) and the binding signal [9] was 1.62 fold enrichment (6-mer frequency, TF over GST control). For the same sequence, the binding signal [10] was 1.55 fold enrichment (6-mer frequency, TF over GST control), the binding signal [11] was 1.61 fold enrichment (6-mer frequency, TF over GST control) and the binding signal [12] was 1.16 fold enrichment (6-mer frequency, TF over GST control). The binding signal [13] was 1.5 fold enrichment (6-mer frequency, TF over GST control), the binding signal [14] was 1.49 fold enrichment (6-mer frequency, TF over GST control) and the binding signal [15] was 1.36 fold enrichment (6-mer frequency, TF over GST control). The binding signal [16] was 1.43 fold enrichment (6-mer frequency, TF over GST control), the binding signal [17] was 1.31 fold enrichment (6-mer frequency, TF over GST control) and the binding signal [18] was 1.64 fold enrichment (6-mer frequency, TF over GST control).
